# Reference: PubChem BioAssay AID624417 (National Center for Advancing Translational Sciences (NCATS), 2012)
# In all, about 410,000 compounds went through this assay and about 6,400 (1.6%) were called active. Not shown: some 20% with an inconclusive outcome. This is one part of a sample in which actives are shown more often than they occur. Unmarked numbers belong to inactive results. Calls come from the whole dose curve; as a rule, active = well fitted inhibition curve with a large enough effect; inconclusive = small, poorly fitted or top-dose-only effect; inactive = no such curve, though single readings can be large or run the other way.
# Molecular target: Glucagon-like peptide 1 receptor (Homo sapiens) (UniProt P43220)
# Sequence (P43220 whole entry, looked up): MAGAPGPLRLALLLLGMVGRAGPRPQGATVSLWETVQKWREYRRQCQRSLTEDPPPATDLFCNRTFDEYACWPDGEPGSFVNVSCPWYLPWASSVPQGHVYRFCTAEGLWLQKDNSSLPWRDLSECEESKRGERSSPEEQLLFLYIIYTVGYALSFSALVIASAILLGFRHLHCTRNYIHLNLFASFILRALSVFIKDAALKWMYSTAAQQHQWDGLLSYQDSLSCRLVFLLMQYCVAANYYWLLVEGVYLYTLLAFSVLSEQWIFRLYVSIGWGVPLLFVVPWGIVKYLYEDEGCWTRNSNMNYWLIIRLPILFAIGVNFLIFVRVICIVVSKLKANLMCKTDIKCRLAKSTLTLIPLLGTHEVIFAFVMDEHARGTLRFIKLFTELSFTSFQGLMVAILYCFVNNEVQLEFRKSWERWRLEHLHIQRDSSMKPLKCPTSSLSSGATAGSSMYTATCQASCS
# Assay: qHTS of GLP-1 Receptor Inverse Agonists (Inhibition Mode); note: nearly all actives have a fitted effect of over 55% in size
# Conditions: HEK293 GLP-1R CRE-luciferase, luminescence, 24 h, GLP-1R form is constitutively active; series mostly up to 38.3 µM; activity change, negative = inhibition: at the top concentration
# Outline: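 Seeding at 200 cells/uL, 12 h culture, 24 hr compound treatment, then luciferase reagent and a luminescence read; cells are HEK293 stably expressing a constitutively active GLP-1R plus cAMP-responsive luciferase.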
# % is set by controls: 0 for no effect and ±100 for the full control effect; potency is the fitted concentration of half-maximal effect.
SMILES,"activity change, negative = inhibition",Potency
CCSc1nsc(NC(=O)Nc2ccccc2OC)n1,,11.2 µM (active)
CC1CCN(Cc2nc(-c3ccc(Cl)cc3)no2)CC1,-29.5%,
COC(=O)c1ccc2nc(-c3ccccc3)c(Cc3ccc(OC)cc3C)n2c1,0.241%,
CC1(C)NC(=O)N(CC(=O)Nc2ccc(-c3ccccc3)cc2)C1=O,0.129%,
CC[C@@H]1CC2=C(C(=O)OC(C)(C)O2)[C@@H](CC)O1,26.8%,
Cc1ccc(CN(Cc2cccnc2)C(=S)Nc2cc(Cl)ccc2C)cc1,,10 µM (active)
COc1ccc(NC(=S)N2CCC(NC(=O)c3cccc(F)c3)CC2)cc1,10.9%,
O=S1(=O)CCN(Cc2ccccc2)CC1,12.2%,
CCN(CC)CCNC(=O)c1ccc(NC(=O)c2c(F)cccc2Cl)cc1,-15.9%,
Cc1ccc(S(=O)(=O)N2C[C@@H](C)[C@]3(C2)[C@H](O)[C@H](OC(=O)NCc2ccccc2)C[C@H]2C(=O)N(c4ccccc4)C(=O)[C@H]23)cc1,-29.8%,
CCC(=O)NC(=S)Nc1ccc(NC(=O)c2ccco2)c(Cl)c1,56.6%,
Cc1c(NC(=O)CSc2cccc3cccnc23)c(=O)n(-c2ccccc2)n1C,,5.62 µM (active)
Cc1ccc(Nc2ccc3cc(S(=O)(=O)N4CCCCC4)ccc3n2)cc1F,,2.82 µM (active)
CN1/C(=c2/s/c(=C3/C(=O)N(c4ccccc4)NC3=Nc3ccccc3)n(C)c2=O)C(C)(C)c2ccccc21,,1.41 µM (active)
Cc1ccc(CN2CCc3nc(N4CCN(C)CC4)ncc3C2)cc1,,7.94 µM (active)
CC(=O)Nc1ccc(C=CC(=O)c2ccc([N+](=O)[O-])cc2)cc1,-3.33%,
O=C(Nc1cccc2cccnc12)c1ccc2sc([C@H]3C[C@H](O)[C@@H](CO)O3)nc2c1,-7.33%,
CC(C)CCOc1ccc(C(=O)Nc2cc(S(=O)(=O)N3CCOCC3)ccc2N2CCOCC2)cc1,-10.7%,
CC(C)c1nc2ccc(C(=O)O)cc2[nH]1,-1.32%,
CC(Nc1nc(N2CCN(CCO)CC2)nc2ccccc12)c1ccccc1 (centres undefined),,4.47 µM (active)
Nc1ncnc2c1ncn2[C@@H]1O[C@H](CNC(=O)[C@H](N)Cc2cccnc2)[C@@H](O)[C@H]1O,21.7%,
CC(=O)Nc1ccc(SCC(=O)NC(=O)c2ccc(Cl)cc2)cc1,-4.29%,
CCOC(=O)C1(CCOc2ccccc2)CCN(Cc2cc(OC)cc(OC)c2)CC1,,10 µM (active)
CCN1C(=O)[C@H]2[C@@H](c3ccc(C)cc3)N3C(=O)N(c4cccc(Br)c4)C(=O)[C@@]3(CC)[C@H]2C1=O,-10.8%,
Cc1sc2ncnc(N3CCC(C(=O)Nc4nc5ccc(Cl)cc5s4)CC3)c2c1C,12.3%,

SMILES,"activity change, negative = inhibition",Potency
CCCNC(=O)C[C@@H]1CC[C@@H]2[C@H](COC[C@H](O)CN2C(=O)c2cc(Cl)cc(Cl)c2)O1,10.5%,
CN1OC[C@@H]2CN(S(=O)(=O)c3cccc(C(F)(F)F)c3)[C@H](c3ccc(-c4cc5ccccc5o4)cc3)C[C@@H]21,-27.7%,
CCOC(=O)N1CCN(C(=O)C[C@@H]2C[C@@]3(C(=O)OC)CC(C)(C)CC=C3N(Cc3ccco3)C2=O)CC1,-19.4%,
O=C(CC[C@H]1O[C@@H](n2ccc(=O)[nH]c2=O)[C@H](O)[C@@H]1O)N[C@H](Cc1ccccc1)C(=O)NCc1ccco1,12.8%,
CC1(C(=O)NS(=O)(=O)c2cccc(F)c2)CCN1C(=O)Cc1ccc(Cl)cc1Cl (centres undefined),-4.91%,
O=C1c2ccccc2C(c2nc3ccccc3[nH]2)N1c1ccccc1 (centres undefined),19.2%,
CN(C)CCNC(=O)c1ccc(Cl)c2cc3ccccc3nc12,,7.08 µM (active)
O=C(NNC(=O)c1ccccc1O)c1ccccc1O,,5.01 µM (active)
CSc1ccc(CNC(=O)C2(C)CCCN2C)cc1 (centres undefined),9.89%,
Cc1cccc(-c2cnc(C(O)c3cc(C)cc(C)c3)[nH]2)c1 (centres undefined),5.04%,
C=C1C(=O)OC2C1CCC(C)=CCCC1(C)OC21 (centres undefined),-8.11%,
Cc1cccc(N2CC(C(=O)Nc3ccccc3N3CCCC3)CC2=O)c1C (centres undefined),-14%,
CNC[C@H]1OCc2cnnn2CCCC(=O)N([C@H](C)CO)C[C@@H]1C,26.7%,
OCCc1ccc(NCCc2ccco2)cc1,19.7%,
O=C(CCN1C(=O)/C(=C/c2cccs2)SC1=S)NNC(=O)c1cccc(O)c1,-10.3% [at 7.66 µM],
O=C(c1ccc(-c2ccccc2)cc1)C1CCCN(C(=O)c2cncs2)C1 (centres undefined),-53%,
O=C(c1cc2sccc2n1Cc1ccc(F)cc1)N1CCc2ccccc21,,5.01 µM (active)
OCCNc1nc(Nc2ccc(Cl)c(Cl)c2)nc2ccccc12,,3.98 µM (active)
CN(C)C1CN(Cc2cn(Cc3ccccc3)nn2)S(=O)(=O)C1 (centres undefined),8.92%,
Cc1cccc(-c2nc(Nc3ccc(O)cc3)c3ccccc3n2)c1,,2.82 µM (active)
COc1ccc(C(=O)NC(=S)Nc2ccccc2N2CCN(S(C)(=O)=O)CC2)cc1OC,19.1%,
C=CCOC(=O)c1ccccc1C(=O)OCC=C,5.03%,
CCc1nc(SCC(=O)Nc2ccccc2OC)n[nH]1,9.23%,
CCCCN1C(=O)C(CC(=O)NCc2cccs2)CC(C(=O)N2CCOCC2)=C1C (centres undefined),10.4%,
COc1ccccc1NC(=O)CC(NCCN(C)C)C(=O)O (centres undefined),3.36%,

SMILES,"activity change, negative = inhibition",Potency
CCN(Cc1ccncc1)C(=S)Nc1ccccc1C,-2.47%,
Cc1cccn2c(=O)c3cc(C(=O)NCC4CCCO4)c(=N)n(Cc4ccc(F)cc4)c3nc12 (centres undefined),85.4%,
CN1CCn2cnc(C(=O)NCC(=O)OC(C)(C)C)c2C1=O,15.6%,
CC(=O)C[C@@H]1OC[C@H](CO)N1S(=O)(=O)c1ccc(C)cc1,2.54%,
CCN(CC)CCN(C(=O)c1ccc2c(c1)CCCC2)c1nc2c(OC)cccc2s1,,11.2 µM (active)
O=C(CN1CCN(Cc2ccc(Cl)cc2)C1=O)NCc1ccc(F)cc1,-5.81%,
C[C@H]1Cn2cnc(C(=O)N[C@@H](Cc3c[nH]c4ccccc34)C(=O)OC(C)(C)C)c2C(=O)N1,6.39%,
C=CCOC(=O)C1=C(C)NC(C)=C(C(=O)OCC=C)C1c1cccs1,,10 µM (active)
CC1(Oc2ccc(Cl)cc2)CCN(Cc2csc3ccccc23)C1 (centres undefined),-17.5%,
O=C(NCCCN1CCOCC1)c1cc(-c2ccc(Cl)cc2)on1,0%,
Cc1ccc(S(=O)(=O)CC(=O)NC(C)c2ccccc2)cc1 (centres undefined),-15.5%,
Cc1cc(OCC(=O)Nc2nccs2)c2c(C)c(C)c(=O)oc2c1,-12.1%,
O=C(c1ccccc1)C(O)(CN1CCCCC1)c1ccccc1 (centres undefined),7.83%,
CCOC(=O)C1=C(C)Nc2nc3ccccc3n2C1c1cccs1 (centres undefined),-7.21%,
Nc1ncnc2c1ncn2[C@@H]1O[C@H](C(=O)N2CCCN(Cc3ccccc3F)CC2)[C@@H](O)[C@H]1O,20.7%,
CN(Cc1ccccc1)C(=O)COC(=O)c1ccccc1Nc1ccccc1,,12.6 µM (active)
O=C(CCc1ccccc1)NCc1ccc2c(c1)CCN2C(=O)c1ccccc1,2.5%,
CN(C)C(CNC(=O)c1cccc(C#N)c1)c1ccco1 (centres undefined),-28.8%,
CC(C)c1ccccc1OCC(O)CN(CC(O)COc1cccc2ccccc12)C(C)C (centres undefined),,8.91 µM (active)
COc1ccc(CC(=O)N/N=C/c2cc([N+](=O)[O-])cc(Br)c2O)cc1,-4.66%,
COc1ccccc1-n1c(SCC(=O)Nc2ccc(Cl)cc2)nc(O)c(Cc2ccccc2)c1=O,-20.6%,
Cc1ccc(-c2cn3cc(C)ccc3n2)cc1,-14.4% [at 0.307 µM],
NC(=O)Cn1cc(/C=N\NS(=O)(=O)c2ccccc2)c2ccccc21,-27.9%,
O=C1NC[C@H](Cc2ccc(O)cc2)N(C[C@H]2CCCN2C[C@H](Cc2ccccc2)N2C[C@H](Cc3ccccc3)N(CCc3ccccc3)C(=O)C2=O)C1=O,9.65%,
CCCNC(=O)C1(C)CCCN(Cc2c(C)nn(-c3ccccc3)c2C)C1 (centres undefined),-17.1%,

SMILES,"activity change, negative = inhibition",Potency
COc1ccc(CC(N)c2csc(NC(=O)NC(c3ccccc3)c3ccccc3)n2)cc1 (centres undefined),-7.52%,
Clc1ccc(-c2cccc3nccn23)cc1,13%,
CC(=O)N1Cc2cc(C(=O)NCc3cccc(F)c3)nc(-c3cccc(C4=CCCC4)c3)c2[C@H]1CCO,-8.88%,
COc1ccc(NC(=O)C2(C)Cc3c(-c4ccc(C(N)=O)cc4)ccnc3O2)cc1 (centres undefined),22.9%,
CN1C[C@@H](CO)O[C@@H](n2cnc3c(N4CCN(CCO)CC4)ncnc32)C1,-6.73%,
COc1ccccc1NC(=O)CSc1nnc(-c2ccoc2C)n1CCc1ccccc1,,7.94 µM (active)
Cc1cc(Cl)ccc1OCC(=O)N(Cc1ccc(N(C)C)cc1)C1CCS(=O)(=O)C1 (centres undefined),-15.3%,
O=C(NCc1ccc2c(c1)CCN2C(=O)c1ccccc1)Nc1cc(F)ccc1F,,10 µM (active)
c1ccc2c(c1)nnn2-c1ccncc1,6.01%,
O=C(COC(=O)c1cncc(Br)c1)Nc1ccc(S(=O)(=O)N2CCOCC2)cc1,-0.0324%,
O=C(NCc1nnnn1-c1ccc(Cl)cc1)c1ccc2c(c1)OCO2,-3.95%,
COCCCNC(=O)c1ccc(-c2c(C)noc2C)c2ccoc12,-5.17%,
CN1c2ccc(C=O)c3c(C=O)ccc(c23)N(C)C1(C)C,,12.6 µM (active)
Cc1noc(C)c1C(=O)N1CCC1(C)C(=O)NS(=O)(=O)c1ccc(C#N)cc1 (centres undefined),15.3%,
COc1ccc(NC(=O)COC(=O)C2COc3ccccc3O2)cc1 (centres undefined),-0.299%,
Cc1cccc(C)c1NC(=O)COC(=O)c1c(C)nn(-c2ccccc2)c1C,-11%,
Cc1nc(C(F)(F)F)ccc1C(=O)N1CCC1(C)C(=O)NS(=O)(=O)c1ccc(F)cc1F (centres undefined),4.33%,
CCOc1cccc(C(=O)Nc2nnc(-c3cccs3)s2)c1,25.6%,
O=C1Nc2ccccc2-n2nnnc2C1N1CCN(c2cccc(C(F)(F)F)n2)CC1 (centres undefined),-22%,
COc1ccccc1NC(=S)NC(=O)C(C)C,0%,
Cc1ccc(NC(=O)Cn2sc3ccccc3c2=O)cc1,-7.13%,
CSc1ncnc2c1ncn2CCCNCc1ccco1,14.9%,
C[C@]12c3[nH]c4ccc(Cl)cc4c3CCN1C(=O)[C@@H](CC(=O)NCCCn1ccnc1)C[C@@H]2C(=O)N1CCOCC1,2.69%,
C[C@H]1NS(=O)(=O)c2cc(Cl)ccc2O[C@@H]1c1ccccc1,-13.6%,
